The record followed here is ChEMBL document CHEMBL3988442, “University of Dundee, Small-Polar-MMV Screening Library” (2021).

SMILES strings stand for the structures.

For this experiment, the target named is T1, Methionyl-tRNA synthetase, putative (Leishmania donovani (strain BPK282A1)) (UniProt E9BF75).
T1 sequence (whole entry): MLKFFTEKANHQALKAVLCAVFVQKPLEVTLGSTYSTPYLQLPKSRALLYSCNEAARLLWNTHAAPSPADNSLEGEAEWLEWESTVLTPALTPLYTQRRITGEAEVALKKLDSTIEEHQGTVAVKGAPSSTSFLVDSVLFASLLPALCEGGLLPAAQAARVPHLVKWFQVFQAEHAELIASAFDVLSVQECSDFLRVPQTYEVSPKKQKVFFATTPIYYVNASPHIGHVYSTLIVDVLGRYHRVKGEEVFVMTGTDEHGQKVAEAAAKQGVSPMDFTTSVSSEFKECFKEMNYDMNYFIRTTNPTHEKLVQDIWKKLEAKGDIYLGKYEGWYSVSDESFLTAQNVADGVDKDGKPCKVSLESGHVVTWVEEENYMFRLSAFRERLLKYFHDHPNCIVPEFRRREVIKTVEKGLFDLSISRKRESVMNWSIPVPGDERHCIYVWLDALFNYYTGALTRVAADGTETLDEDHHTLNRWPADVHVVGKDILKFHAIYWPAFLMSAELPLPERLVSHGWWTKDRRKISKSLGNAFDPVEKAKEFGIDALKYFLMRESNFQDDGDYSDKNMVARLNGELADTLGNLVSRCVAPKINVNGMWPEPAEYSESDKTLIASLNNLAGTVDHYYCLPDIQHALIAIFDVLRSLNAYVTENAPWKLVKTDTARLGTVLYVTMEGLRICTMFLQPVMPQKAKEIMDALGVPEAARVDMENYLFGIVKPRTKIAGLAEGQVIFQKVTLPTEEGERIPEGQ
The experiment in a line: Leishmania donovani Methionine tRNA synthetase (LdMetRS):v7. Dose response assay. Type of experiment: functional. Also on record: conc 80 nM, time 150 minutes.

Consider `COc1ccccc1C1(CNc2nnc(C)c(C)c2C#N)CCCC1`, for which the PXC50 by setting is: (BOTTOM 3.334115973, HILLSLOPE 1.087838863, MAX_EFFECT 53.16698656, TOP 83.15988554) 4.21; (MAX_EFFECT 37.68115942) below 4; (MAX_EFFECT 40.13605442) below 4; (MAX_EFFECT 44.81658692) below 4; (MAX_EFFECT 49.91243433) below 4.

In the case of `COc1ccc(OC)c(C2CCN(c3ccc4cc[nH]c4n3)C2)c1` (stereo not given), the PXC50 is 4.07 (BOTTOM 1.480634741, HILLSLOPE 1.299916262, MAX_EFFECT 56.52173913, TOP 100.0); 4.11 (BOTTOM -1.247583822, HILLSLOPE 1.089672094, MAX_EFFECT 58.06451613, TOP 100.0); 4.09 (BOTTOM -8.715782986, HILLSLOPE 1.383269592, MAX_EFFECT 51.81518152, TOP 100.0); below 4 (MAX_EFFECT 37.4800638); below 4 (MAX_EFFECT 42.80230326).

The compound `Cc1cc(C)n(CCCn2cncc2-c2ccc3c(c2)CC(C)N3C)n1` (stereo not given) showed a PXC50 (BOTTOM 4.401789899, HILLSLOPE 1.374668367, MAX_EFFECT 53.02013423, TOP 100.0) of 4.02; a PXC50 (BOTTOM 5.049738187, HILLSLOPE 0.795238386, MAX_EFFECT 63.88888889, TOP 100.0) of 4.3; a PXC50 (BOTTOM 6.889933183, HILLSLOPE 1.019311149, MAX_EFFECT 71.9237435, TOP 100.0) of 4.34; a PXC50 (MAX_EFFECT 6.666666667) below 4; a PXC50 (MAX_EFFECT 21.73913043) below 4.

Turning to `CCc1ccc(-c2cc(C(F)(F)F)nc(N3CCC(N)CC3)n2)cc1`, the PXC50 came to 4.56 (BOTTOM 0.706388919, HILLSLOPE 2.15610203, MAX_EFFECT 103.8387716, TOP 100.0); 4.35 (BOTTOM 1.827311561, HILLSLOPE 2.684909792, MAX_EFFECT 98.40510367, TOP 100.0); 4.34 (BOTTOM 4.066049008, HILLSLOPE 2.434171465, MAX_EFFECT 89.60138648, TOP 100.0); 4.46 (BOTTOM 4.927859372, HILLSLOPE 1.513560957, MAX_EFFECT 87.5, TOP 100.0); 4.19 (BOTTOM -3.243969643, HILLSLOPE 5.145586142, MAX_EFFECT 85.90604027, TOP 95.73252463).

Take `Oc1ccc(N(CCc2ccccc2)CCn2cncn2)cc1`: the PXC50 by setting is: (BOTTOM 3.490457709, HILLSLOPE 3.448426001, MAX_EFFECT 80.53691275, TOP 87.69859371) 4.3; (BOTTOM 4.951266088, HILLSLOPE 3.910237354, MAX_EFFECT 63.19444444, TOP 100.0) 4.05; (MAX_EFFECT 6.53907496) below 4; (MAX_EFFECT 12.85988484) below 4; (MAX_EFFECT 66.72443674) below 4.
